# About 5,600 (56%) of roughly 10,000 compounds were called active. Cut-off read from the data, not from the text of the source: active = inhibition above about 40%; inactive = the rest. The set was probably picked from earlier hits. Only a sample is shown.
# Biological target: Protein Mdm4 (Homo sapiens) + E3 ubiquitin-protein ligase Mdm2 (Homo sapiens) (UniProt O15151+Q00987)
# Assay: inhibition of human Mdm2/MdmX pairing – luminescence, single concentration, confirmation (AID 489028)
# Conditions: Mdm2-MdmX binding, luminescent assay; at 8 µM; hits give high values
# Sequence of Protein Mdm4 (Homo sapiens) + E3 ubiquitin-protein ligase Mdm2 (Homo sapiens) (O15151 whole entry, looked up): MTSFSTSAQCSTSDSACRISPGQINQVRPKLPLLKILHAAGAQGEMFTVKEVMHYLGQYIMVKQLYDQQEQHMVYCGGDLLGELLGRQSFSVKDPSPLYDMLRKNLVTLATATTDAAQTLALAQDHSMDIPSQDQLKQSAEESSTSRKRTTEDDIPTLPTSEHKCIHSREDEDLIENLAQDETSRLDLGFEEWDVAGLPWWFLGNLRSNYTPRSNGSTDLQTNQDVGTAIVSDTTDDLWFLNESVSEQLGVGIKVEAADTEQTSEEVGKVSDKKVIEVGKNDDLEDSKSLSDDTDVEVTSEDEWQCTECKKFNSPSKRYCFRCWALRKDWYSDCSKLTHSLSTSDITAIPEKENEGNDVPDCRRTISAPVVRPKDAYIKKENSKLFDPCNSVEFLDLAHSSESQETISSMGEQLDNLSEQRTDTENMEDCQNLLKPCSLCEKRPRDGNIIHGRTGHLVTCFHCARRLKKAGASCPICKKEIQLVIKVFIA
# Sequence of Protein Mdm4 (Homo sapiens) + E3 ubiquitin-protein ligase Mdm2 (Homo sapiens) (Q00987 whole entry, looked up): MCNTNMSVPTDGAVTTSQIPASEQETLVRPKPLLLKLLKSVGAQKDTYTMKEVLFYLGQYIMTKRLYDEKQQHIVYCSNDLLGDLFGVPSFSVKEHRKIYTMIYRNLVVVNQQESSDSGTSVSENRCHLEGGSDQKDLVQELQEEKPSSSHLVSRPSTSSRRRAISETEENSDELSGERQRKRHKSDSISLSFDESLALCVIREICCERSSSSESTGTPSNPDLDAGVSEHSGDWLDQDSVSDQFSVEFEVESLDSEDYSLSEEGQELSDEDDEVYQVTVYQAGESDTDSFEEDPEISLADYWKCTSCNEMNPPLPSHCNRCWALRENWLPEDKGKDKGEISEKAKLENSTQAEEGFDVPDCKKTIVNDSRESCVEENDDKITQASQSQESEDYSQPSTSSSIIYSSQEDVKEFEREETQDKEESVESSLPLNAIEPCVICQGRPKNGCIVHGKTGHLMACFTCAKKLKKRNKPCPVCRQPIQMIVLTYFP
row,Structure (SMILES),inhibition
1,COc1ccc(C2C(C#N)=C(N)Oc3cc(N)ccc32)cc1OC (stereo not given),9.6% (inactive)
2,O=C(Nc1nc2ccc([N+](=O)[O-])cc2s1)c1ccc(S(=O)(=O)N2CCCc3ccccc32)cc1,88.2% (active)
3,C=CCSc1nsc(NC(=O)Nc2cccc(C(C)=O)c2)n1,66.8% (active)
4,COc1cccc(NC(=O)[C@H](Cc2c[nH]c3ccccc23)NC(=O)[C@@H]2Cc3ccccc3CN2)c1,76% (active)
5,COC(=O)c1ccc(NC(=O)c2cc(Cl)ccc2OC)cc1,3.8% (inactive)
6,Cc1nnc(N/N=C/c2ccccn2)[nH]c1=O,86.6% (active)
7,Cc1noc(C)c1-c1ccc2ncnc(NC(C)c3ccco3)c2c1 (stereo not given),46.5% (active)
8,Cc1cc(C)c2[nH]c(=O)c(CN(Cc3ccccc3)C(=S)NCCCN(C)C)cc2c1,37% (inactive)
9,O=C(/C=C/Sc1ncn[nH]1)c1ccc(Cl)cc1,80.4% (active)
10,Cc1cc(CNC(=O)c2cccc([N+](=O)[O-])c2)c2ccccc2n1,58.7% (active)
11,c1ccc2c(c1)CSc1sccc1C2=C1CCNCC1,72.3% (active)
12,N=c1n(CCc2ccccc2)c2ccccc2n1Cc1ccccc1F,52.5% (active)
13,Oc1ccc(Br)cc1/C=N/Nc1ccccn1,87.7% (active)
14,COc1cccc(-c2nnc(NC(=O)c3ccc(S(=O)(=O)N(CC(C)C)CC(C)C)cc3)o2)c1,52.3% (active)
15,CCCC(O)(CCC)C(=O)NN(C(=O)CCl)c1cccc(C)c1,58.3% (active)
16,COc1cc(NC(=O)c2ccccc2NS(=O)(=O)c2ccc(Cl)s2)cc(OC)c1,76.4% (active)
17,O=C(NC(Nc1nc2ccc([N+](=O)[O-])cc2s1)(C(F)(F)F)C(F)(F)F)c1ccccc1,98.5% (active)
18,Cc1cc(Nc2cc(N3CCN(C)CC3)nc(Sc3ccc(NC(=O)C4CC4)cc3)n2)n[nH]1,82% (active)
19,CC(=O)Nc1ccc(S(=O)(=O)Nc2ccc(N3CCCCC3)cc2)cc1,3.05% (inactive)
20,C/C(=N\N=C(N)N)c1ccc(Cl)cc1,23% (inactive)
21,CCOc1ccc(-n2c(O)c(/C=N/Nc3nc(C)cc(C)n3)c3ccccc3c2=O)cc1,35.1% (inactive)
22,CCNC(=O)c1c(O)c2cccc3c2n(c1=O)CC3,75.1% (active)

row,Structure (SMILES),inhibition
1,COc1ccc(CNC(=O)C(c2ccc(O)cc2)N(Cc2ccco2)C(=O)c2snc(C(N)=O)c2N)cc1 (stereo not given),45% (active)
2,Cc1c(C(=O)N/N=C/c2ccccc2)[nH]c2c([N+](=O)[O-])cccc12,62.2% (active)
3,O=C(/C=C/c1ccc(Cl)cc1)Nc1ccc(Br)cn1,13.2% (inactive)
4,O=C(CSc1nc(Nc2ccccc2)nc(N2CCOCC2)n1)Nc1cc(Cl)ccc1O,35% (inactive)
5,NC(N)=N/N=C/c1ccc(OCc2ccc(Cl)cc2Cl)cc1,99.7% (active)
6,FC(F)(F)c1ccc(CN2C[C@@H]3C(c4ccccc4)C4(c5ccccc5)CC3(C4)[C@H]2c2ccccc2)cc1 (stereo not given in full),94.5% (active)
7,CC1=CC(C)(C)Nc2ccc(OC(=O)CN3C(=O)C4CCCCC4C3=O)cc21 (stereo not given),9.75% (inactive)
8,NS(=O)(=O)c1ccc(N=Nc2c(O)[nH]c3ccc(Br)cc23)cc1,42.6% (active)
9,COc1ccc(-c2cc(C(F)(F)F)nc(S(C)(=O)=O)n2)cc1OC,56.1% (active)
10,CC(=O)c1ccc(Oc2cc(C)nc(-n3nc(C)cc3C)n2)cc1,51.8% (active)
11,COc1cc(OC)c(OC)cc1/C=N/Nc1ncnc2c1[nH]c1ccc(C)cc12,27% (inactive)
12,CC(C)n1cnc2c(NCc3ccccc3)cc(N[C@@H](CO)Cc3ccccc3)cc21,32.5% (inactive)
13,C#CCOCCOCCOCCNc1nc(N2CCN(C(=O)CCCCCCCCCCNC(=O)[C@H](CCCCN)n3cc(C)nn3)CC2)nc(N2CCN(C(=O)CCCCCCCCCCNC(=O)[C@H](CO)n3cc(CCCSC)nn3)CC2)n1,14% (inactive)
14,COc1ccc(-c2cc(C(=O)N(C)CC(=O)Nc3ccccc3Cl)c3ccccc3n2)cc1OC,49.2% (active)
15,Cc1ccc(-c2csc(NC3OC(=O)c4ccccc43)n2)cc1 (stereo not given),76% (active)
16,COc1ccc(/C=C/C(=O)Nc2ccc(C34CC5CC(CC(O)(C5)C3)C4)cc2)cc1OC,36.9% (inactive)
17,Cc1cccc(Nc2nc3c(S(=O)(=O)c4ccccc4)nnn3c3ccccc23)c1C,48.2% (active)
18,Fc1ccc(CNc2nc3ccccc3n3nnnc23)cc1,9.85% (inactive)
19,CC(C)(C)OC(=O)NNc1c2ccccc2nc2ccccc12,21.1% (inactive)
20,Nc1nc(CC(=O)CSc2ccc(Cl)cc2)nc(Nc2ccc(F)cc2)n1,71% (active)
21,COc1ccc(C(=O)O/N=C(\N)Cc2ccc(Cl)cc2Cl)cc1OC,97.6% (active)
22,Cc1cccc(Nc2ccccc2C(=O)NCc2ccco2)c1C,43.1% (active)

row,Structure (SMILES),inhibition
1,O=C(Cc1ccc(Cl)c(Cl)c1)Nc1ccc(SC(F)F)cc1,-2.4% (inactive)
2,Cc1ccc(Cc2cnc(NC(=O)/C(C#N)=C/c3ccc(-c4cccc([N+](=O)[O-])c4)o3)s2)cc1,6.4% (inactive)
3,O=C(NNc1ccccc1Cl)C(O)(c1cccc(C(F)(F)F)c1)c1cccc(C(F)(F)F)c1,36.2% (inactive)
4,CC(C)(C)OC(=O)N1CCC(NC(=O)c2[nH]cnc2C(=O)N[C@@H](Cc2ccccc2)C(=O)OCc2ccccc2)CC1,-8% (inactive)
5,CCOc1cc(-c2cc(-c3ccc(NC(C)=O)cc3)nc(N)c2C#N)ccc1O,31.6% (inactive)
6,CCOC(=O)Nc1ccc2c(c1)N(C(=O)CCCl)c1ccccc1[S@]2=O,41.2% (active)
7,O=C(NC(=O)c1ccccc1N1CCCCC1)Nc1ccc(Br)cc1,54.9% (active)
8,COc1ccc(Nc2oc(-c3ccccc3Cl)nc2C#N)cc1,42.7% (active)
9,CCCCCCCCn1c2c(c(=N)c3c1CCC3)CCCC2,91.8% (active)
10,O=S(=O)([N-]c1nc2ccccc2nc1-[n+]1ccc(Cc2ccccc2)cc1)c1ccc(Br)s1,60% (active)
11,O=c1oc2ccccc2cc1-c1cn(-c2ccccc2)c(=S)[nH]1,96.2% (active)
12,CC1(C)CC(N2CCN(C(c3ccccc3)c3ccccc3)CC2)=CC(=[N+]2CCCCC2)C1,89.8% (active)
13,Cc1ccccc1OCCOc1ccc([N+](=O)[O-])cc1/C=N/n1cnnc1,58.2% (active)
14,Cn1cc(/C=C/c2nc3ccccc3c(=O)n2-c2cccc([N+](=O)[O-])c2)c2ccccc21,40.4% (active)
15,N#CC1=C(N)Oc2cc(O)ccc2C1C1CCCCC1 (stereo not given),45.4% (active)
16,COC(=O)C1=C(Nc2ccc(C)cc2)C=C(C)C(C(=O)OC)C1c1ccc(F)cc1 (stereo not given),53.5% (active)
17,CCN1CCN(c2ccc(S(=O)(=O)N3CCCCC3)cc2NC(=O)Cc2c(Cl)cccc2Cl)CC1,30.6% (inactive)
18,NC(N)=Nc1nc(-c2ccccc2)c2cc(Cl)ccc2n1,59.5% (active)
19,COc1ccc(OC)c(NC(=O)c2sc3nc(C)cc(C)c3c2N)c1,15.5% (inactive)
20,CC(=NCC1CCCO1)c1c(O)[nH]c(=O)[nH]c1=O (stereo not given),7.4% (inactive)
21,CCOc1cc(N2CCOCC2)c(OCC)cc1NC(=O)COc1cccc2cccnc12,80.8% (active)
22,Cc1ccc(-c2cccc([C@H]3[C@@H]4C=CC[C@@H](C)[C@@H]4C(=O)N3Cc3ccccc3)c2)cc1,-5.3% (inactive)

row,Structure (SMILES),inhibition
1,O=C(c1[nH]ncc1-c1ccc(Cl)cc1)C1CO1 (stereo not given),45.3% (active)
2,CC[n+]1cc(C)ccc1/C=C/c1ccc(N(C)C)cc1,53.6% (active)
3,C=CCC[C@@H](Cc1ccc(F)cc1)C(=O)O[C@H](CNC(=O)[C@H](CC=C)CC(=O)N(CCO)Cc1ccccc1)c1ccccc1,12.4% (inactive)
4,CCCCN(CCCC)CCC(O)c1cc2c(Cl)cc(Cl)cc2c2cc(C(F)(F)F)ccc12 (stereo not given),21.1% (inactive)
5,CCC1CCCCN1CCCNC(=O)c1cc2c(Cl)nc3ccccc3c2s1 (stereo not given),26% (inactive)
6,O=C(CC(O)(C(F)(F)F)C(F)(F)F)Nc1ccc(Cl)c(Cl)c1,95.7% (active)
7,CCC(C)N1C(=O)S/C(=C/c2ccc(Sc3nc4ccccc4[nH]3)o2)C1=O (stereo not given),23.9% (inactive)
8,Cc1c(C(=O)Nc2cccc(Cl)c2)cn2c(nc3ccccc32)c1C#N,9.95% (inactive)
9,CCOC(=O)/C(=C\c1ccc([N+](=O)[O-])cc1)C(=O)c1cc(C(C)=O)c(Nc2ccccc2)s1,99.6% (active)
10,O=C(COC(=O)/C=C/c1cn(-c2ccccc2)nc1-c1cccnc1)Nc1ccc(Cl)cc1Cl,18.3% (inactive)
11,COc1ccc2c(c1OC)C(=O)OC2Nc1nc(-c2ccccc2)cs1 (stereo not given),73.8% (active)
12,COc1ccc(C(CCN(Cc2ccc(OC)c(OC)c2)C(=O)CCl)c2ccccc2)cc1 (stereo not given),73.3% (active)
13,CCOc1ccc(S(=O)(=O)Nc2cccc(C(=O)NCC3(N4CCCCC4)CCCCC3)c2)cc1,78.6% (active)
14,CS(=O)(=O)c1ccc(-c2nnn(CC(=O)Nc3ccc4c(c3)OCCO4)n2)cc1,-2.65% (inactive)
15,COc1ccc(C(=O)/C=C/Nc2ccccn2)cc1,25.4% (inactive)
16,C=CCC[C@@H](Cc1ccc(F)cc1)C(=O)OC[C@H](Cc1c[nH]c2ccccc12)NC(=O)[C@@H](CC=C)CC(=O)N(CCO)Cc1ccccc1,21.8% (inactive)
17,CSc1nc(-c2ccccc2)nc(C(Cl)Cl)n1,98.6% (active)
18,CCOc1ccc(-c2cc(C(=O)N/N=C/c3ccc(O)cc3)c3ccccc3n2)cc1,76.8% (active)
19,Cc1ccc(C2CC(=O)NC(SCC(=O)OCc3ccccc3)=C2C#N)o1 (stereo not given),44.5% (active)

# — PubChem BioAssay AID489028 (Sanford-Burnham Center for Chemical Genomics, 2010)
